# Bioassay records from PubChem BioAssay.
# Pf growth 96h – P. falciparum growth inhibition at 96 hours. Potency, µM (series often up to 28.7 µM), usual class: inhibitors. 320,000 compounds, 6.9% hits. P. falciparum luciferase reporter growth, 96 h
#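 Delayed-death screen, second-generation endpoint: infected erythrocytes, 2% hematocrit, 0.05% parasitemia final; 96 hours at 37 C, 5% CO2; luciferase detection reagent; luminescence decrease equals reduced growth.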
# NS1 inh – blocks influenza NS1 protein function; 270,000 compounds, 0.4% hits; Potency, µM (titrated, usually from 46.1 µM); AID 2326; calls by dose curve; also: actives are rising curves; nearly all actives have a fitted effect of over 50% in size
#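 S. cerevisiae expressing influenza A NS1, grown in glucose, washed, then diluted 1:100 into pH 6.0 -URA galactose medium with 23 nl compound. Growth recovery read as OD600; NS1-free strain serves as control.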
# Shiga toxin inh – inhibitors of Shiga toxin in Vero cells; inhibition, % at 38.7 µM; 290,000 compounds, 9.2% hits; Vero cells, Shiga toxin protein synthesis inhibition reporter; in the data active = inhibition mostly above about 28%, no sharp cut-off; inactive = mostly below about 43%
# Cycloheximide cs – affects cycloheximide protein synthesis inhibition readout, counter-screen; max response, %; cell reporter, cycloheximide protein synthesis inhibition counterscreen; 300,000 compounds, 12% hits; in the data active = max response mostly above about 13%, no sharp cut-off; inactive = mostly below about 14%; also: read at 38.3 µM for the half of the compounds with a filed dose
# Pf growth 48h – inhibits P. falciparum growth in the first generation, 48 h; P. falciparum luciferase growth in erythrocytes, 48 h; Potency, µM (titrated, usually from 28.7 µM), most hits filed as inhibitors; 310,000 compounds, 5.9% hits
#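 Parasite viability was followed by luminescence of a genomically integrated firefly luciferase. Cultures held 0.1% parasitemia at 2% hematocrit (final), incubated under 5% CO2 at 37 C.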
# Giardia FBPA inh – blocks Giardia fructose-bisphosphate aldolase activity; purified Giardia FBPA; Potency, µM (doses to about 59.6 µM), actives largely listed as inhibitors; 290,000 compounds, 0.71% hits; AID 2451; also: nearly all actives have a fitted effect of over 55% in size
# Target sequence (A8B2U2 whole entry, looked up): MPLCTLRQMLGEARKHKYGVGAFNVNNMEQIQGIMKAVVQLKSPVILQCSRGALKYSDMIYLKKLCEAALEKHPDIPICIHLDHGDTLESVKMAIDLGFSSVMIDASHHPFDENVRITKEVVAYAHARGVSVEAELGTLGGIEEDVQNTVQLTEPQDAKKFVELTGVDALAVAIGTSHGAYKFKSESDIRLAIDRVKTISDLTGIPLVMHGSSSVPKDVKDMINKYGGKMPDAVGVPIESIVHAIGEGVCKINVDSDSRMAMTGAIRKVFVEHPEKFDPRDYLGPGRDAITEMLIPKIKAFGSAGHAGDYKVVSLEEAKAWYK
#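 40 nM FBPA preincubated 10 min at RT with compound (up to 57.5 uM final), then substrate plus GAPDH/TPI/NAD/arsenate coupling and diaphorase/resazurin added. Fluorescence read after 20 min at RT, 525/598 nm.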
# Numbers stand for hits; 0 = inactive; ? = inconclusive; - = no result given; [ ] = another dose, or the depositor's remark. Sampled rows, rich in hits. Any-hit rate of the full collection: about 21%. Unless noted, calls follow the shape of the dose curve; as a rule, active = well fitted curve in the direction sought with a large enough effect; inconclusive = small, poorly fitted or top-dose-only effect, or another doubt; inactive = no such curve, though single readings can be large; an effect the other way counts as inactive or inconclusive.
SMILES,Pf growth 96h,NS1 inh,Shiga toxin inh,Cycloheximide cs,Pf growth 48h,Giardia FBPA inh
CCOc1ccccc1C(=O)Nc1nnc(CC)s1,?,0,25,14,0,0
Cc1cccc(C(=O)NNC(=O)C23CC4CC(CC(C4)C2)C3)c1O,0,0,0,14.0,0,0
Cc1[nH]nc(Nc2ccccc2)c1[N+](=O)[O-],?,0,0,31.5,0,0
COC(=O)Nc1ccc(S(=O)(=O)N2CCCc3ccccc32)cc1,0,0,40.6,18.2,?,0
CC(C)(C)C1CCC(C(=O)Nc2ccccc2N2CCOCC2)CC1 (stereo unspecified),?,-,-,-,9.3µM,-
CC(NC(=O)c1cn(C)c2ccc(S(=O)(=O)N3CCCC3)cc2c1=O)c1ccccc1 (stereo unspecified),12µM,0,0,0,12µM,-
CCCc1nc2c(ccc3ccccc32)cc1CC,0,0,0,0,0,0
CNC(=S)S,-,-,0,0,-,0
O=C(NC(=S)Nc1ccccn1)c1ccc([N+](=O)[O-])cc1,?,0,198.8,51.1,0,?
O=c1/c(=C\c2ccc3c(c2)OCO3)sc2n1CCCN=2,0,0,50,28,0,0
O=C(CSc1ncn(-c2ccccc2)n1)NCc1ccccc1,-,0,0,0,0,0
NS(=O)(=O)OCC1CCCCC1,0,0,0,0,0,0
CCN(CC)CCN(Cc1cc2cc3c(cc2[nH]c1=O)OCCO3)C(=S)NC,0,0,0,0,0,0
COc1ccc(-c2cnc(SCC(=O)Nc3ccc4c(c3)OCO4)n2Cc2ccco2)cc1,-,0,0,14,-,0
Cc1cc(C)cc(OCc2ccc(C(=O)O)o2)c1,0,0,0,9.3,0,?
CCC(=O)Nc1ccc(C2=Nn3c(nnc3C(C)C)SC2)cc1,?,0,0,0,?,0
CC(C)n1cnc2cc(NC(=O)c3ccco3)ccc21,0,0,74.9,27.8,0,0
N#Cc1ccc(COn2nnc3ccccc32)cc1,0,0,0,30.6,0,0
[O-][n+]1ccccc1SC/C=C/c1ccccc1,?,-,95.7,25.0,0,0
CN(C)c1cc[n+](CC(=O)Nc2ccccc2C(F)(F)F)cc1,0,0,-,0,?,0
COc1cccc(N2C(=O)NC(=O)/C(=C/c3ccc([N+](=O)[O-])s3)C2=O)c1,0,0,0,0,0,?
O=C(Nc1ccc(C(F)(F)F)cc1)c1ccc2ncsc2c1,0,0,156.2,35.3,0,0
CCc1cccc(CC)c1NC(=O)c1ccccc1CCc1ccccc1,0,0,0,0,14.7µM,0
CCCCNC(=O)C1c2cc(OC)c(OC)cc2C(=O)N(C)C1c1cccs1 (stereo unspecified),2.08µM,-,0,0,0,0
CC(C(=O)N1CCN(Cc2ccccc2)CC1)c1ccc([N+](=O)[O-])cc1 (stereo unspecified),0,0,0,0,0,0
SMILES,Pf growth 96h,NS1 inh,Shiga toxin inh,Cycloheximide cs,Pf growth 48h,Giardia FBPA inh
CCOC(=O)c1cc(-c2cccs2)[nH]n1,0,0,60,22,0,0
CC(=O)NCCc1c[nH]c2ccccc12,0,0,0,0,0,0
CCc1nnc(NC(=O)CCS(=O)(=O)c2ccc(C)cc2)s1,0,-,-,-,?,-
O=C(NCCc1c[nH]c2ccccc12)c1cnccn1,0,-,38,0,0,0
O=S1(=O)CCN(Cc2cccc(C(F)(F)F)c2)CC1,0,-,0,0,0,0
Cc1ccc(NNC(=O)c2ccno2)c(C)c1,?,0,0,0,0,0
O=C(N/N=C/C(Cl)=C/c1ccccc1)c1ccc2c(c1)OCO2,?,-,-,-,0,-
O=C(C[N+]1(CC#Cc2ccccc2)CCOCC1)c1ccccc1,0,-,0,0,13µM,0
C=CCC1(CC=C)CCCN1C(=O)c1cc(COc2ccc(C)nc2)on1,0,0,78,21,?,0
O=C(Nc1nccs1)c1ccc(CSc2nnnn2-c2ccccc2)cc1,-,0,0,44,?,0
Cc1ccc2cc3cc(C(=O)N(C)C4CCCCC4)oc3nc2c1,-,0,-,-,-,-
CC(C)NOC(=O)c1ccc(Cl)cc1,?,-,0,46.4,0,0
O=C(NC(=S)Nc1ccccn1)c1ccc(-c2ccccc2)cc1,?,0,126.6,63.2,0,-
Cn1nnnc1SCC(=O)N1CCN(S(=O)(=O)c2ccc(Cl)cc2)CC1,0,0,0,0,0,0
CCN(CC)S(=O)(=O)c1cccc(-c2nnc(SCCCC(=O)c3ccc(F)cc3)o2)c1,0,0,0,0,9.28µM,0
O=C(O)C1CSC(c2coc3ccccc3c2=O)N1 (stereo unspecified),?,0,0,14,0,0
CC1=NCCN1CCNC(=O)Nc1cc(C)cc(C)c1,0,0,0,0,0,0
COc1ccc(-n2cc(CN(C)C(C)c3ccncn3)c(-c3cccc(F)c3)n2)cc1 (stereo unspecified),0,0,0,0,10µM,0
C=CCSC1=NN2CCS(=O)(=O)N=C2S1,0,-,0,0,0,0
O=C(NCCS(=O)(=O)NCc1ccccc1Cl)c1ccccc1,0,-,-,-,0,-
CCCCN1/C(=C/c2cccc[n+]2C)Sc2cc(NC(C)=O)ccc21,0,0,0,0,4.1µM,0
COc1nc(OC)nc(N2CCC(NC(=O)C(Cc3ccc(C(C)C)cc3)NC(C)=O)CC2)n1 (stereo unspecified),0,0,0,0,10µM,0
Cc1ccccc1/C=N/N=C1/NC(=O)CCS1,0,0,92,40,?,0
O=C(/C=C/c1ccccc1Cl)NCCc1ccccc1,12µM,0,77,50,?,0
CCC(=O)c1ccc(N2CCN(S(=O)(=O)c3ccccc3)CC2)c(F)c1,9.28µM,0,0,44.0,0,0
O=C(CC1C(=O)NCCN1Cc1ccccc1C(F)(F)F)NCCn1cccn1 (stereo unspecified),0,0,0,0,0,0
O=C(N/C(=C\c1ccccc1)C(=O)N1CCOCC1)c1ccccc1Br,0,0,0,0,0,0
C=CCn1c(SCC(=O)c2ccc(O)c(O)c2)nnc1-c1cccc(C)c1,0,-,-,-,0,-
Cc1cc(C)c(NC(=O)COc2cccnc2[N+](=O)[O-])c(C)c1,?,-,-,-,0,-
